Entries with a potency or affinity are not part of this list. Calls of active or inactive are those of the source.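 How the source made its calls: active means polarization signal falls with dose and the fitted half-maximal concentration is at or below ten times the sample's top valid dose; inconclusive means flat curve at 30 to 70% inhibition, or poor fit; inactive means signal rises, flat within 30%, or potency beyond limit.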
target: Golgi-associated PDZ and coiled-coil motif-containing protein (Homo sapiens) (UniProt Q9HD26); assay: CAL PDZ peptide-binding inhibitors, dose response, biochemical, fluorescence polarization, Cerulean-tagged CAL PDZ, cherry-picks (AID 504773); details: 1 h; series mostly up to 50 µM

outcome, inactive:
Cc1cccc(C(=O)Nc2ccc(C(=O)/C=C/c3ccncc3)cc2)c1
COc1ccccc1NC(=O)N(c1c(N)n(Cc2ccccc2)c(=O)[nH]c1=O)C1CCCC1
NC(=O)c1cc2ccccc2o/c1=N\NC(=O)c1ccncc1
CC(=O)NC(Cc1ccccc1)C(C)=O (configuration not stated)
Cc1ccc(S(=O)(=O)N2CCN(C(=O)c3cc(=O)c4ccccc4o3)CC2)cc1
Cc1cc(/C=C2\SC(=O)N(C)C2=O)c(C)n1-c1ccc(O)cc1
COCCOC(=O)c1c(C)oc2ccc(OS(C)(=O)=O)cc12
Cc1cccc(NS(=O)(=O)Cc2ccccc2)c1C
COc1ccc(OC)c(S(=O)(=O)NCCCn2ccnc2)c1
COc1ccc(Cl)cc1C(=O)Nc1ccc2c(c1)OCCO2
Cc1cc(SCC(=O)OCC(=O)c2c(N)n(C)c(=O)n(C)c2=O)c(C)cc1Br
CCOC(=O)c1ccc(N=C2SC(C(=O)NC)CC(=O)N2Cc2ccc(F)cc2)cc1 (configuration not stated)
CCNC(=S)N(CCN(CC)CC)Cc1cc2cc3c(cc2[nH]c1=O)OCCO3
Cc1cccc(C(=O)Nc2nnc(COc3ccccc3)s2)c1
Cc1cccc(C)c1NC(=S)NC(=O)c1ccc(Br)o1
CC(C)(C)c1nn(-c2ccccc2)c2[nH]c(=O)c(C=O)cc12
Cc1ccnc2nc(C(=O)OCCOc3ccc(F)cc3)nn12
CCOC(=O)C1CCN(C(=O)C2CC(=O)N(c3ccc4c(c3)OCCO4)C2)CC1 (configuration not stated)
Cc1cc(C)c2nc(-c3ccncc3)cc(C(=O)N3CCN(Cc4ccccc4Cl)CC3)c2c1
Cc1ccc2nc(-c3cccc(Br)c3)cc(C(=O)NC3=NCCS3)c2c1
c1cc(-c2nnc(-c3ccncc3)o2)ccn1
Cc1cc(=O)n2c3ccccc3n(CC(O)CN3CCN(CCO)CC3)c2c1C#N (configuration not stated)
CC1CCC(NS(=O)(=O)c2ccc3c(c2)n(C)c(=O)c(=O)n3C)CC1 (configuration not stated)
O=C(Nc1cccc(F)c1)c1ccco1
COc1ccc2ccccc2c1CN(C)Cc1ccccc1
CCC(=O)Nc1ccc(S(=O)(=O)NCc2ccco2)cc1
C=CCOc1ccc2ccccc2c1CNn1cn[nH]c1=S
O=C(OCC(=O)N1CCOCC1)c1ccc[nH]c1=O
COCc1cc(C)nc(SCc2ccccc2)c1C#N
CC(=O)N1CCN(c2ccc(NC(=O)C(c3ccccc3)c3ccccc3)cc2)CC1
Nc1ccc(N(CCO)CCO)cc1
O=C(CCc1nc(-c2ccc(Cl)cc2)no1)NC1CCCCC1
CCCOc1ccc(CC(=O)N/N=C\c2ccc(F)cc2)cc1
CSc1cccc(NC(=O)N2CCCC(CNS(=O)(=O)Cc3ccccc3)C2)c1 (configuration not stated)
Cc1nc(N)c(CC(Br)CBr)c(Cl)n1 (configuration not stated)
Cc1ccccc1-n1c(C)c(C#N)c(=O)c(-[n+]2ccccc2)c1[S-]
CCCCNC(=S)NNc1c(Cl)cc(Cl)cc1Cl
